Screening results deposited in PubChem by several laboratories.
Hits are enriched below; roughly 4% of the tested compounds scored in any of these assays.
Measles CPE: protection of cells from measles virus. Measles virus-infected cells, CPE protection, absorbance. protection (pct of control), % at 4 µM. actives 1.5% (n = 140,000); in the data active = protection mostly above about 24%, no sharp cut-off; inactive = mostly below about 26%
HSV replic up: HSV replication enhancement; HSV replication augmentation in cells, fold increase; maximum fold increase; actives 0.005% (n = 220,000); AID 1956; in the data active = maximum fold increase above about 1.5; inconclusive = no clear call, values can overlap the other calls; tested in PC3 cells
Cl transport mod: KCC2 (human) Cl- transport modulation | Q9H2X9 | KCC2 cells, thallium flux FluoZin-2 fluorescence | B-score of Tl+ flux slope (higher = more flux/activation; lower = inhibition) at 10 µM | actives 2.2% (n = 190,000) | AID 1456;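 active = thallium flux slope and its plate-corrected score both differing from the plate sample mean at a set confidence after two filtering rounds, in either direction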;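 note: slope of fluorescence scaled to starting intensity during 10 to 20 s after thallium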
Arbovirus anti: blocks arbovirus infection. arbovirus infection cell-based antiviral screen. inhibition, % at 10 µM. actives 0.37% (n = 200,000); in the data active = inhibition above about 30%
ROMK primary: human ROMK K+ channel modulation, primary screen; P48048; Tet-inducible ROMK, thallium flux fluorescence; actives lie on both sides; B-score at 10 µM; actives 2% (n = 130,000); AID 1918;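 active = signal ratio slope over the read window, or its plate-corrected B-score, at least 3 SD from the plate mean, either direction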;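 note: B-score of the F/F0 ratio slope over 7 to 12 s after thallium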
Target sequence (P48048 whole entry, looked up): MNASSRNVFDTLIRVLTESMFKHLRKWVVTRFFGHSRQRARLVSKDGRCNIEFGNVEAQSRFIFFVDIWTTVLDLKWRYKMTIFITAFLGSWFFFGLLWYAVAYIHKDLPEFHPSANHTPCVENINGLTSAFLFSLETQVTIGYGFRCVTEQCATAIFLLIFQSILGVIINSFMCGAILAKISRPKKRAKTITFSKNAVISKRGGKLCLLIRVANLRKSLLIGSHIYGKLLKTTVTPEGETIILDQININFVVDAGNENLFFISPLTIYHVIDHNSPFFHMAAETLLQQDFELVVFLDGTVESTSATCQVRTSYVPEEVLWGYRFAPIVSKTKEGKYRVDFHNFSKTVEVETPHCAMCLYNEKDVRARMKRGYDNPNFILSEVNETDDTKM
ROMK hit retest: retested hit modulating human ROMK potassium channel; shares compounds with ROMK primary; ROMK thallium flux, fluorescence ratio; hits give low values; normalized thallium flux (F/F0 slope) at 10 µM; actives 54% (n = 3,000);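 active = Flux at 10 µM at least 3 SD below or above vehicle control mean in one or both replicates; inconclusive = no clear call, values can overlap the other calls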
Numbers without * were called inactive; i = inactive; ? = inconclusive; . = not tested or not shown.

SMILES | Measles CPE | HSV replic up | Cl transport mod | Arbovirus anti | ROMK primary | ROMK hit retest
CC(=O)N1CC=C2C(C#N)=C(N)C(C#N)(C#N)C(CCc3ccccc3)C2C1 (stereo unspecified) | 28 | i | -0.46 | -1 | -2.7* | 0.062*
Cc1cc(NC(=O)c2c(Cl)cnn2C)no1 | 5 | i | 0.27 | 13 | 0.7 | .
O=C(CSc1c2c(nc3cc(Cl)ccc13)CCCC2)NCCCN1CCOCC1 | . | i | 0.57 | 13 | -1.8* | 0.081
COc1ccc(OCc2n[nH]c(=S)n2-c2ccc(C)cc2)cc1 | . | i | -0.24 | 7 | 1.7 | .
CCOC(=O)COc1cccc2c(=O)n(CC(=O)NCc3ccccc3)ccc12 | . | i | 0.57 | . | 4.7* | 0.088
OC(C#CCCN1CCCCC1)(c1ccccc1)c1ccccc1 | . | i | 0.76 | . | . | .
COc1ccc2cnn(-c3ccc(OC(F)(F)F)cc3)c(=O)c2c1OC | . | i | 0.58 | . | . | .
CCn1c2ccccc2c2nnc(SCC(=O)Nc3c(C)n(C)n(-c4ccccc4)c3=O)nc21 | 3 | i | -1.5 | -7 | 0.27 | .
Cc1c(Br)c([N+](=O)[O-])nn1CC(=O)N(C)Cc1ccccc1 | . | i | -1.2 | -4 | -1 | .
Cc1ccc(N/C=C(\[N+](=O)[O-])S(=O)(=O)c2ccccc2)cc1 | . | i | . | 7 | 0.3 | .
CC1(c2ccccc2)CC(C)(C)N2C(=O)C3(C(C#N)=C(N)Oc4cc(O)ccc43)c3cccc1c32 (stereo unspecified) | 18 | i | . | -37 | -0.28 | .
NCC12CC3CC(C1)CC(c1ccc(Cl)cc1)(C3)C2 | . | i | 2.7 | -31 | -1.2 | .
CCc1nc2sc3c(O)cc(=O)[nH]c3c2cc1C | . | i | -0.3 | -7 | 0.17 | .
COc1ccc(-c2cc(C(F)(F)F)nc(S(=O)(=O)CCCC(=O)Nc3cccnc3Cl)n2)cc1OC | . | i | . | -36 | -0.43 | .
Cc1cc(-c2csc(N)n2)c(C)n1C | 18 | i | -0.027 | 2 | -0.28 | .
COc1ccc(N2CCN(CC(O)COCCOc3ccc(Br)cc3)CC2)cc1 (stereo unspecified) | 6 | i | -0.66 | -15 | -2.4* | 0.058*
COc1ccc(OC)c(-c2c(C#N)c(N)nc3c2c(=O)nc2sccn23)c1 | . | i | 0.93 | 0 | 0.5 | .
CN(C)c1nnnn1-c1ccc(Oc2ncc(C(F)(F)F)cc2Cl)cc1 | . | i | 0.45 | 9 | -0.45 | .
O=C(/C=C\Nc1ccc2c(c1)OCO2)c1ccc2c(c1)OCO2 | . | i | . | -34 | . | 0.059*
CCOC(=O)COc1cccc2c(=O)n(CC(=O)NCc3ccc(F)cc3)ccc12 | . | i | -0.031 | . | 3.1* | 0.092
Cc1nc2ccccn2c1C(=O)NC1CCCc2ccccc21 (stereo unspecified) | . | i | -0.11 | 6 | -0.077 | .
Cc1ccc(N=Nc2c(C)[nH][nH]c2=O)c(C)c1 | 4 | i | -0.51 | -19 | 1.3* | 0.088
COC(=O)N/N=C/c1ccc(OS(=O)(=O)c2ccc(C)cc2)c(OC)c1 | . | i | -0.13 | -6 | -0.59 | .
CC1(C)NC(=O)N(CC(O)COc2ccc(-c3ccc(C#N)cc3)cc2)C1=O (stereo unspecified) | 15 | i | . | 11 | 19* | 0.077
Cc1noc(C)c1S(=O)(=O)N(CC(=O)Nc1ccc2c(c1)OCO2)c1ccc(C(C)C)cc1 | 4 | i | -0.3 | 5 | . | .
SMILES | Measles CPE | HSV replic up | Cl transport mod | Arbovirus anti | ROMK primary | ROMK hit retest
CC(C)n1cnc2c(N(C)c3ccccc3)nc(N(CCN(C)C)Cc3ccccc3)nc21 | . | i | -2.1 | . | . | 0.052*
CCN(CC)C(=O)CSc1nc2c(sc(=S)n2-c2ccccc2)c(=O)n1Cc1ccco1 | 9 | i | -1.8 | -14 | -0.29 | .
Cc1ccc(-c2nc3ccccc3c(=O)n2CCCN2CCOCC2)cc1 | 16 | i | . | 8 | . | .
NC(=O)N/N=C/c1ccccc1OC(=O)c1ccccc1Br | . | i | 0.033 | 1 | -3.2* | 0.052*
O=C(CCn1c(=O)oc2ccccc21)N1CCN(C(c2ccccc2)c2ccccc2)CC1 | 10 | . | . | -25 | -2.8* | 0.059*
O=S(=O)(/C(=C/c1ccc(C(F)(F)F)cc1)c1nc2ccccc2[nH]1)c1ccccc1 | 0 | i | -0.057 | -37 | -4.3* | 0.051*
COc1ccc(/C=C/C(=O)Nc2cccc(F)c2)cc1S(=O)(=O)N1CCOCC1 | . | i | -0.19 | 8 | -0.86 | 0.064*
O=C1CC(/C=C/c2ccccc2)=Nc2ccccc2N1 | . | i | . | -4 | -0.58 | .
